What all share (test): qHTS profiling for inhibitors of Plasmodium falciparum proliferation (AID 504749); further: nearly all actives have a fitted effect of over 60% in size
Settings in all cases: P. falciparum in erythrocytes, SYBR Green DNA, 72 h; series mostly up to 28.7 µM
For orientation: qHTS replaces the single test concentration by a dilution series.

For experiment [1], the system named is CP192. Summed up:
(§1)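 Fluorescence of SYBR Green-bound parasite DNA, read at 485/535 nm, served as the growth measure. Infected erythrocytes were cultured with compound 72 h; artemisinin (0.29 uM) and DMSO wells defined the normalization range.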

Experiment [2] relates to CP194. In outline:
as §1

The subject of experiment [3] is CP201. In outline: as §1
Experiment [4] deals with CP203. In outline: as §1
The subject of experiment [5] is CP211. In outline: as §1
Experiment [6] relates to CP215. In outline: as §1
Experiment [7] has as its system CP217. In outline: as §1
In experiment [8] the test system is CP237. Summed up: as §1
The test system of experiment [9] is CP238. Summed up:
as §1

For experiment [10], the system named is CP247. Summed up: as §1
In experiment [11] the test system is CP250. Summed up:
as §1

Experiment [12] deals with CP252. In outline: as §1
For experiment [13], the system named is CP256. Summed up:
as §1

Experiment [14] concerns CP260. Summed up: as §1
Experiment [15] relates to CP262. Summed up: as §1
Experiment [16] concerns CP265. Summed up:
as §1

Experiment [17] has as its system CP266. Summed up: as §1
The subject of experiment [18] is CP268. Summed up: as §1
In experiment [19] the test system is CP269. Summed up:
as §1

Experiment [20] deals with CP286. In outline: as §1

Molecules are shown by their SMILES. Records with an inconclusive call do not appear. Calls of active or inactive are those of the source. The call rests on the fitted dose curve; in most records, active means well fitted inhibition curve with a large enough effect; inconclusive means small, poorly fitted or top-dose-only effect; inactive means flat fitted curve, though single readings scatter.
Potency means the concentration at half of the fitted maximal effect.

As for `N[C@@H](Cc1cnc[nH]1)C(=O)O`, the Potency entry in experiment [1], in experiment [2], in experiment [3], in experiment [4], in [5] and in experiment [6] was “inactive” throughout. The Potency entry in experiment [7], in experiment [8], in experiment [9], in experiment [10], in experiment [11] and in experiment [12] was “inactive” in each case. For the same molecule, the Potency result in [13], in [14], in [15], in [16], in experiment [17] and in experiment [18] was “inactive” each time. The Potency entry in experiment [19] and in experiment [20] was “inactive” in each case.

For the molecule `NC(CO)(CO)CO`, the Potency entry in experiment [1], in experiment [2], in [3], in experiment [4], in experiment [5] and in experiment [6] was “inactive” in each case. The Potency entry in experiment [7], in experiment [8], in experiment [9], in [10], in experiment [11] and in experiment [12] was “inactive” in each case. Also, the Potency result in [13], in experiment [14], in experiment [15], in experiment [16], in experiment [17] and in experiment [18] was “inactive” in each case. For the same molecule, the Potency result in experiment [19] and in experiment [20] was “inactive” in each case.

Turning to `O=C(COc1ccc(Cl)cc1)N1CCN(Cc2ccc3c(c2)OCO3)CC1`, the Potency entry in experiment [1], in experiment [2], in experiment [3], in [4], in experiment [5] and in experiment [6] was “inactive” in each case. Also, the Potency entry in [7], in experiment [8], in [9], in experiment [10], in experiment [11] and in experiment [12] was “inactive” in each case. The Potency result in experiment [13], in experiment [14], in experiment [15], in experiment [16], in [17] and in experiment [18] was “inactive” in each case. In addition, the Potency entry in experiment [19] and in experiment [20] was “inactive” in each case.

As for `C[N+]1(CCCCC[N+]2(C)CCCC2)CCCC1`, the Potency result in [1], in experiment [2], in [3], in experiment [4], in experiment [5] and in experiment [6] was “inactive” throughout. For the same molecule, the Potency result in experiment [7], in experiment [8], in experiment [9], in experiment [10], in experiment [11] and in experiment [12] was “inactive” throughout. In addition, the Potency entry in experiment [13], in experiment [14], in [15], in experiment [16], in experiment [17] and in experiment [18] was “inactive” in each case. Moreover, the Potency result in experiment [19] and in [20] was “inactive” in each case.

For the molecule `CC(C)(CO)[C@@H](O)C(=O)NCCCO`, the Potency result in experiment [1], in experiment [2], in [3], in [4], in [5] and in experiment [6] was “inactive” each time. In addition, the Potency result in experiment [7], in experiment [8], in experiment [9], in [10], in experiment [11] and in experiment [12] was “inactive” in each case. In addition, the Potency result in [13], in experiment [14], in [15], in [16], in [17] and in experiment [18] was “inactive” each time. Further, the Potency result in [19] and in [20] was “inactive” in each case.

As for `COC(=O)[C@@H]1CC2=CC(=O)CC[C@]2(C)[C@@]23O[C@@H]2C[C@@]2(C)[C@@H](CC[C@@]24CCC(=O)O4)[C@H]13`, the Potency entry in [1], in experiment [2], in [3], in experiment [4], in experiment [5] and in experiment [6] was “inactive” throughout. Also, the Potency entry in experiment [7], in [8], in experiment [9], in experiment [10], in experiment [11] and in experiment [12] was “inactive” throughout. Further, the Potency entry in [13], in [14], in [15], in [16], in experiment [17] and in [18] was “inactive” each time. Also, the Potency entry in [19] and in experiment [20] was “inactive” throughout.

For `COc1cc(NS(C)(=O)=O)ccc1Nc1c2ccccc2nc2ccccc12`, the Potency in [1] is 5.36 µM (active); in experiment [2] it was 4.78 µM (active); in experiment [3], 5.36 µM (active); in experiment [4], 4.26 µM (active); in experiment [5], 4.78 µM (active); in experiment [6], 3.38 µM (active). Besides, the Potency in experiment [7] was 3.16 µM (active); in experiment [8], 1.58 µM (active); in experiment [9] it was 4.47 µM (active); in [10], 1.26 µM (active); in experiment [11], 1.58 µM (active); in [12] it was 0.891 µM (active). Besides, the Potency is 1 µM (active) in experiment [13]; 1 µM (active) in experiment [14]; 3.79 µM (active) in experiment [15]; 1 µM (active) in experiment [16]; 5.36 µM (active) in experiment [17]; 3.38 µM (active) in experiment [18]. Moreover, the figures for the Potency in experiment [19] and in experiment [20] were 4.78 µM (active) and 2 µM (active), respectively.

As for `CC(=O)Nc1c(I)cc(I)c(C(=O)O)c1I`, the Potency result in experiment [1], in experiment [2], in [3], in experiment [4], in experiment [5] and in experiment [6] was “inactive” throughout. Besides, the Potency entry in [7], in experiment [8], in experiment [9], in [10], in experiment [11] and in experiment [12] was “inactive” throughout. For the same molecule, the Potency entry in experiment [13], in [14], in experiment [15], in experiment [16], in experiment [17] and in experiment [18] was “inactive” throughout. Further, the Potency entry in experiment [19] and in experiment [20] was “inactive” in each case.

Turning to `CN1C2CCC1CC(OC(=O)c1c[nH]c3ccccc13)C2` (stereo not given), the Potency result in experiment [1], in [2], in [3], in experiment [4], in experiment [5] and in experiment [6] was “inactive” each time. Also, the Potency result in experiment [7], in experiment [8], in experiment [9], in experiment [10], in experiment [11] and in [12] was “inactive” in each case. Moreover, the Potency entry in experiment [13], in experiment [14], in experiment [15], in [16], in experiment [17] and in experiment [18] was “inactive” throughout. For the same molecule, the Potency entry in experiment [19] and in [20] was “inactive” throughout.

Turning to `COc1cc(C(=S)N2CCOCC2)cc(OC)c1OC`, the Potency result in experiment [1], in [2], in [3], in experiment [4], in experiment [5] and in experiment [6] was “inactive” throughout. In addition, the Potency entry in experiment [7], in experiment [8], in [9], in experiment [10], in [11] and in [12] was “inactive” throughout. Also, the Potency entry in experiment [13], in experiment [14], in experiment [15], in [16], in experiment [17] and in experiment [18] was “inactive” in each case. The Potency entry in experiment [19] and in experiment [20] was “inactive” each time.

For the molecule `O=c1ccc2ccccc2o1`, the Potency result in experiment [1], in experiment [2], in [3], in experiment [4], in [5] and in experiment [6] was “inactive” throughout. Besides, the Potency result in [7], in [8], in experiment [9], in [10], in experiment [11] and in experiment [12] was “inactive” throughout. Moreover, the Potency entry in [13], in experiment [14], in experiment [15], in [16], in [17] and in experiment [18] was “inactive” throughout. Also, the Potency entry in experiment [19] and in experiment [20] was “inactive” each time.

Consider `NCCC(O)(P(=O)(O)O)P(=O)(O)O`, for which the Potency entry in experiment [1], in experiment [2], in [3], in experiment [4], in [5] and in [6] was “inactive” throughout. Besides, the Potency entry in experiment [7], in experiment [8], in experiment [9], in [10], in experiment [11] and in [12] was “inactive” throughout. Further, the Potency entry in [13], in experiment [14], in experiment [15], in experiment [16], in experiment [17] and in experiment [18] was “inactive” in each case. Besides, the Potency entry in [19] and in experiment [20] was “inactive” in each case.

Take `O=S1(=O)c2cccc3cccc(c23)N1CCCN1CCN(c2ccc(F)cc2)CC1`: the Potency result in [1], in experiment [2], in experiment [3], in experiment [4], in experiment [5] and in [6] was “inactive” throughout. Moreover, the Potency result in [7], in experiment [8], in [9], in experiment [10], in experiment [11] and in [12] was “inactive” in each case. The Potency result in experiment [13], in [14], in experiment [15], in [16], in [17] and in [18] was “inactive” in each case. Further, the Potency result in experiment [19] and in experiment [20] was “inactive” each time.

Source of the values: PubChem BioAssay (NCATS).
